Laboratory results as given in article PMC12820563, “FoxP3 forms a head-to-head dimer in vivo and stabilizes its multimerization on adjacent microsatellites”.
Over roughly 16,000 sequences, “rpm ratio (pull-down/input)” has its median near 0.5; the highest 2% begin near 5.5. What follows is part of a selection rich in the highest values, with near analogues and random picks from the rest.

Biological target: T1, MBP-FoxP3dN (Mus musculus, UniProt Q99JB6 188-423)
T1 sequence: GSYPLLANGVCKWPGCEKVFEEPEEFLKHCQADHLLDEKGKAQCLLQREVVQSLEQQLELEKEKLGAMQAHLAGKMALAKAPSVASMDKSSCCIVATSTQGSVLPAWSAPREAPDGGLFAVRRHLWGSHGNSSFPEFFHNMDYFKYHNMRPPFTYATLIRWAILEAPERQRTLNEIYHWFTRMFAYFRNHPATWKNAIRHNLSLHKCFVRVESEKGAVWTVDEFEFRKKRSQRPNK
Assay: PD-seq (MBP pull-down with sequencing); 20 mM Tris-HCl pH 7.5, 100 mM NaCl, 1.5 mM MgCl2, 0.4 uM protein, 0.1 uM dsDNA library, 30 min, room temperature, amylose pull-down; high values mean tight binding
Conditions: protein: recombinant; tags: His6-MBP; chain copies: 2; dsDNA, one strand shown
Outline: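 A degenerate double-stranded DNA library, filled in with Klenow, was added at 0.1 µM to 0.4 µM His6-MBP-tagged mouse FoxP3 or FoxP1 fragment lacking the N-terminus, expressed in E. coli. Incubation lasted 30 min at room temperature in Tris pH 7.5 buffer with NaCl and MgCl2, after which complexes were collected on amylose resin, washed three times, digested with proteinase K to free the DNA, barcoded by PCR and sequenced by Illumina. Binding is the pooled-replicate reads-per-million enrichment of pull-down over input.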

Row | Sequence | binding signal
1 | GATGATTGTTCTCCCAGCTGATGAATTTCCTCCCTCGAGTAAACAAATTTTCCTAATCTTTCTGTTCAAGCGCCATCTAC | 0.223 RPM ratio (pull-down/input)
2 | GATGATTGTTCTCCCAGCTGATGAATTAAGACGGTCGAGTAAACAAATTTTCCTAATCTTTCTGTTCAAGCGCCATCTAC | 0.236 RPM ratio (pull-down/input)
3 | GATGATTGTTCTCCCAGCTGATGAATTTGATTGCTCGAGTAAACAAATTTTCCTAATCTTTCTGTTCAAGCGCCATCTAC | 5.45 RPM ratio (pull-down/input)
4 | GATGATTGTTCTCCCAGCTGATGAATTTTGCGATTCGAGTAAACAAATTTTCCTAATCTTTCTGTTCAAGCGCCATCTAC | 2.4 RPM ratio (pull-down/input)
5 | GATGATTGTTCTCCCAGCTGATGAATTGTGGCATTCGAGTAAACAAATTTTCCTAATCTTTCTGTTCAAGCGCCATCTAC | 6.18 RPM ratio (pull-down/input)
6 | GATGATTGTTCTCCCAGCTGATGAATTTCAACGGTCGAGTAAACAAATTTTCCTAATCTTTCTGTTCAAGCGCCATCTAC | 0.241 RPM ratio (pull-down/input)
7 | GATGATTGTTCTCCCAGCTGATGAATTGGGAACGTCGAGTAAACAAATTTTCCTAATCTTTCTGTTCAAGCGCCATCTAC | 0.31 RPM ratio (pull-down/input)
8 | GATGATTGTTCTCCCAGCTGATGAATTTGAGTTTTCGAGTAAACAAATTTTCCTAATCTTTCTGTTCAAGCGCCATCTAC | 0.885 RPM ratio (pull-down/input)
9 | GATGATTGTTCTCCCAGCTGATGAATTTTTGCCTTCGAGTAAACAAATTTTCCTAATCTTTCTGTTCAAGCGCCATCTAC | 2.86 RPM ratio (pull-down/input)
10 | GATGATTGTTCTCCCAGCTGATGAATTTTTGACATCGAGTAAACAAATTTTCCTAATCTTTCTGTTCAAGCGCCATCTAC | 0.524 RPM ratio (pull-down/input)
11 | GATGATTGTTCTCCCAGCTGATGAATTAGCCCATTCGAGTAAACAAATTTTCCTAATCTTTCTGTTCAAGCGCCATCTAC | 0.4 RPM ratio (pull-down/input)
12 | GATGATTGTTCTCCCAGCTGATGAATTGTCCGAATCGAGTAAACAAATTTTCCTAATCTTTCTGTTCAAGCGCCATCTAC | 0.272 RPM ratio (pull-down/input)
13 | GATGATTGTTCTCCCAGCTGATGAATTATCAGCCTCGAGTAAACAAATTTTCCTAATCTTTCTGTTCAAGCGCCATCTAC | 0.468 RPM ratio (pull-down/input)
14 | GATGATTGTTCTCCCAGCTGATGAATTCCTACGGTCGAGTAAACAAATTTTCCTAATCTTTCTGTTCAAGCGCCATCTAC | 0.213 RPM ratio (pull-down/input)
15 | GATGATTGTTCTCCCAGCTGATGAATTAAATCTCTCGAGTAAACAAATTTTCCTAATCTTTCTGTTCAAGCGCCATCTAC | 0.29 RPM ratio (pull-down/input)
16 | GATGATTGTTCTCCCAGCTGATGAATTTGTTGATTCGAGTAAACAAATTTTCCTAATCTTTCTGTTCAAGCGCCATCTAC | 7.3 RPM ratio (pull-down/input)
17 | GATGATTGTTCTCCCAGCTGATGAATTTGTTTGGTCGAGTAAACAAATTTTCCTAATCTTTCTGTTCAAGCGCCATCTAC | 7.49 RPM ratio (pull-down/input)

Row | Sequence | binding signal
18 | GATGATTGTTCTCCCAGCTGATGAATTAAGCGCCTCGAGTAAACAAATTTTCCTAATCTTTCTGTTCAAGCGCCATCTAC | 1.4 RPM ratio (pull-down/input)
19 | GATGATTGTTCTCCCAGCTGATGAATTTGCATTCTCGAGTAAACAAATTTTCCTAATCTTTCTGTTCAAGCGCCATCTAC | 6.29 RPM ratio (pull-down/input)
20 | GATGATTGTTCTCCCAGCTGATGAATTCTGCCTCTCGAGTAAACAAATTTTCCTAATCTTTCTGTTCAAGCGCCATCTAC | 5.87 RPM ratio (pull-down/input)
21 | GATGATTGTTCTCCCAGCTGATGAATTTGGGTTGTCGAGTAAACAAATTTTCCTAATCTTTCTGTTCAAGCGCCATCTAC | 1.1 RPM ratio (pull-down/input)
22 | GATGATTGTTCTCCCAGCTGATGAATTTGTGCGCTCGAGTAAACAAATTTTCCTAATCTTTCTGTTCAAGCGCCATCTAC | 1.87 RPM ratio (pull-down/input)
23 | GATGATTGTTCTCCCAGCTGATGAATTATAAAGATCGAGTAAACAAATTTTCCTAATCTTTCTGTTCAAGCGCCATCTAC | 0.233 RPM ratio (pull-down/input)
24 | GATGATTGTTCTCCCAGCTGATGAATTGGTGAGATCGAGTAAACAAATTTTCCTAATCTTTCTGTTCAAGCGCCATCTAC | 0.341 RPM ratio (pull-down/input)
25 | GATGATTGTTCTCCCAGCTGATGAATTATTTGACTCGAGTAAACAAATTTTCCTAATCTTTCTGTTCAAGCGCCATCTAC | 0.481 RPM ratio (pull-down/input)
26 | GATGATTGTTCTCCCAGCTGATGAATTGCGGTATTCGAGTAAACAAATTTTCCTAATCTTTCTGTTCAAGCGCCATCTAC | 1.67 RPM ratio (pull-down/input)
27 | GATGATTGTTCTCCCAGCTGATGAATTTTTGTGCTCGAGTAAACAAATTTTCCTAATCTTTCTGTTCAAGCGCCATCTAC | 0.442 RPM ratio (pull-down/input)
28 | GATGATTGTTCTCCCAGCTGATGAATTTCCCGCATCGAGTAAACAAATTTTCCTAATCTTTCTGTTCAAGCGCCATCTAC | 0.913 RPM ratio (pull-down/input)
29 | GATGATTGTTCTCCCAGCTGATGAATTCCAGTAATCGAGTAAACAAATTTTCCTAATCTTTCTGTTCAAGCGCCATCTAC | 0.477 RPM ratio (pull-down/input)
30 | GATGATTGTTCTCCCAGCTGATGAATTTTGCAACTCGAGTAAACAAATTTTCCTAATCTTTCTGTTCAAGCGCCATCTAC | 6.24 RPM ratio (pull-down/input)
31 | GATGATTGTTCTCCCAGCTGATGAATTTGTCTACTCGAGTAAACAAATTTTCCTAATCTTTCTGTTCAAGCGCCATCTAC | 5.77 RPM ratio (pull-down/input)
32 | GATGATTGTTCTCCCAGCTGATGAATTCTATAGGTCGAGTAAACAAATTTTCCTAATCTTTCTGTTCAAGCGCCATCTAC | 0.372 RPM ratio (pull-down/input)
33 | GATGATTGTTCTCCCAGCTGATGAATTTCGGGCCTCGAGTAAACAAATTTTCCTAATCTTTCTGTTCAAGCGCCATCTAC | 0.404 RPM ratio (pull-down/input)
